Assay results published in the antibiotic and cytotoxicity screens of Wong et al. (2023).
Screen size: about 39,000 compounds; about 3,300 (8.5%) were called active. This is one part of a sample in which actives are shown more often than they occur.

The compounds below were run on HepG2 (assay: cytotoxicity call (relative viability < 0.9)). Conditions: 10 µM.

Row | Compound | cytotoxicity call
1 | CNC(=O)[C@@]12CCC3(CCN(C(=O)COC)CC3)[C@H]1CN(S(C)(=O)=O)C2 | inactive
2 | C[C@@H]1CN([C@@H](C)CO)C(=O)Cc2cc(NC(=O)CCN3CCOCC3)ccc2O[C@H]1CN(C)C(=O)Nc1ccc2c(c1)OCO2 | inactive
3 | COc1ccc(NC(=O)Nc2ccc3c(c2)C(=O)N([C@@H](C)CO)C[C@@H](C)[C@H](CN(C)Cc2ccc(Oc4ccccc4)cc2)O3)cc1 | inactive
4 | COc1ccc(S(=O)(=O)Nc2ccc3c(c2)C(=O)N([C@@H](C)CO)C[C@@H](C)[C@@H](CN(C)S(=O)(=O)c2ccc(Cl)cc2)OCCCC[C@H](C)O3)cc1 | inactive
5 | COc1cccc(NC(=O)N(C)C[C@H]2Oc3cc(C#CC4(O)CCCC4)ccc3S(=O)(=O)N([C@H](C)CO)C[C@H]2C)c1 | active
6 | O=C(Nc1ncc(SCCN2CCCC2)s1)[C@]1(c2ccc(S(=O)(=O)C3CC3)cc2)C[C@H]1C1CCCCC1 | active
7 | COc1cc2c3cc1Oc1cc(ccc1O)O[C@H]1c4c(cc(OC)c(O)c4Oc4ccc(cc4)C[C@@H]3N(C)CC2)CCN1C | inactive
8 | COc1ccc(NC(=O)Nc2cccc3c2O[C@H](CN(C)Cc2ccc(-c4ccccc4)cc2)[C@@H](C)CN([C@H](C)CO)C3=O)cc1 | inactive
9 | CC(C)NC(=O)Nc1ccc2c(c1)C(=O)N([C@H](C)CO)C[C@H](C)[C@@H](CN(C)S(=O)(=O)c1cn(C)cn1)OCCCC[C@H](C)O2 | inactive
10 | C[C@H](CO)N1C[C@H](C)[C@@H](CN(C)Cc2ccncc2)Oc2ccc(NC(=O)Cn3cnnn3)cc2C1=O | inactive
11 | C[C@@H]1CN([C@H](C)CO)C(=O)c2cc(NC(=O)CCC(F)(F)F)ccc2O[C@@H](C)CCCCO[C@@H]1CN(C)Cc1ccncc1 | inactive
12 | Cc1ccc(S(=O)(=O)N(C)C[C@@H]2Oc3ccc(NC(=O)CCCN(C)C)cc3C(=O)N([C@@H](C)CO)C[C@H]2C)cc1 | inactive
13 | C[C@H]1CN([C@@H](C)CO)C(=O)c2cccc(NC(=O)c3nc4ccccc4s3)c2O[C@@H]1CN(C)Cc1ccc(C(=O)Nc2ccccc2N)cc1 | inactive
14 | C[C@@H]1CN([C@@H](C)CO)S(=O)(=O)c2ccc(C#Cc3ccncc3)cc2O[C@H]1CN(C)C(=O)C1CCCCC1 | active
15 | C[C@H](CO)N1C[C@H](C)[C@@H](CN(C)C(=O)NC2CCCCC2)Oc2ccc(NS(C)(=O)=O)cc2CC1=O | inactive
16 | O=C(C[C@H]1CC[C@@H]2[C@H](COC[C@H](O)CN2C(=O)c2ccc3c(c2)OCO3)O1)NCCN1CCCCC1 | inactive
17 | C[C@@H]1CCCCO[C@H](CN(C)C(=O)Nc2cccc3ccccc23)[C@@H](C)CN([C@@H](C)CO)C(=O)c2cc(NC(=O)CCCN(C)C)ccc2O1 | inactive
18 | COc1ccc2c3c([nH]c2c1)[C@@H](CO)N(C[C@]13CCN(CC1)C(=O)Nc1ccccc1)C(=O)Nc1ccc(cc1)F | inactive
19 | CC(C)CNC(=O)C(=O)NCc1ccccn1 | inactive

Row | Compound | cytotoxicity call
20 | C[C@H](CO)N1C[C@H](C)[C@@H](CN(C)Cc2ccc(-c3ccccc3)cc2)Oc2ccc(NC(=O)CCC(F)(F)F)cc2C1=O | inactive
21 | O=C1c2ccccc2[C@@]2(Cc3ccccc3N(C3CC3)C2=O)[C@H](c2ccc(CO)cc2)N1Cc1ccccc1Cl | inactive
22 | C[C@H]1CN([C@@H](C)CO)C(=O)c2cccc(NC(=O)c3nc4ccccc4s3)c2O[C@H]1CN(C)S(=O)(=O)c1cn(C)cn1 | inactive
23 | COc1ccc(NC(=O)Nc2cccc3c2O[C@H](CN(C)S(C)(=O)=O)[C@@H](C)CN([C@H](C)CO)C3=O)cc1 | inactive
24 | COc1ccc(NC(=O)Nc2ccc3c(c2)C(=O)N([C@H](C)CO)C[C@@H](C)[C@H](CN(C)S(C)(=O)=O)O3)cc1 | active
25 | O=C(C[C@@H]1CC[C@@H]2[C@H](COC[C@@H](O)CN2Cc2cc(F)ccc2F)O1)N[C@H]1CCN(Cc2ccccc2)C1 | inactive
26 | COCCOC(=O)C1=C(C)NC(C)=C(C(=O)OC(C)C)C1c1cccc([N+](=O)[O-])c1 (stereo not given) | inactive
27 | COc1ccc(CN(C)C[C@H]2Oc3ccc(NC(=O)Cn4cnnn4)cc3CC(=O)N([C@H](C)CO)C[C@H]2C)cc1 | inactive
28 | O=C(C[C@@H]1C=C[C@@H](NC(=O)c2cccnc2)[C@@H](CO)O1)NCCN1CCCCC1 | inactive
29 | C[C@@H]1CN([C@H](C)CO)C(=O)c2cc(NC(=O)Nc3ccccc3)ccc2O[C@@H](C)CCCCO[C@@H]1CN(C)C(=O)Cc1ccccc1 | inactive
30 | C[C@@H]1CN([C@@H](C)CO)C(=O)Cc2cc(NC(=O)Cc3cn(C)c4ccccc34)ccc2O[C@H]1CN(C)Cc1ccc(Cl)c(Cl)c1 | inactive
31 | CC(C)[C@H](NC(=O)[C@H](C)N(C)C)C(=O)N1CC[C@@H]2Oc3ccc(cc3)/C=C\NC(=O)[C@H](Cc3ccccc3)NC(=O)[C@H]21 | inactive
32 | C[C@H](CO)N1C[C@H](C)[C@H](CN(C)S(=O)(=O)c2ccc(F)cc2)Oc2ncc(C#CC(C)(C)O)cc2C1=O | inactive
33 | C[C@H]1CN([C@@H](C)CO)C(=O)c2cc(NC(=O)Nc3ccc(C(F)(F)F)cc3)ccc2O[C@@H]1CN(C)C(=O)Nc1ccc2c(c1)OCO2 | active
34 | COc1ccc(NC(=O)N(C)C[C@H]2OCCCC[C@@H](C)Oc3ccc(NC(=O)C4CCCCC4)cc3C(=O)N([C@H](C)CO)C[C@@H]2C)cc1 | inactive
35 | COc1ccc2c(c1)OCC(Cc1ccc(OC)c(O)c1)C2=O (stereo not given) | active
36 | Cc1noc(C)c1NC(=O)Nc1ccc2c(c1)C(=O)N([C@H](C)CO)C[C@H](C)[C@H](CN(C)C(=O)c1ccccc1)OCCCC[C@@H](C)O2 | inactive
37 | C[C@@H]1CN([C@H](C)CO)C(=O)c2cccc(NC(=O)Nc3ccc(C(F)(F)F)cc3)c2O[C@@H]1CN(C)C(=O)Nc1ccc(C(F)(F)F)cc1 | inactive
38 | O=C(C[C@H]1CC[C@@H]2[C@H](COC[C@H](O)CN2S(=O)(=O)c2ccccc2Cl)O1)NCc1ccccc1Cl | inactive

Row | Compound | cytotoxicity call
39 | C[C@H](CO)N1C[C@H](C)[C@H](CN(C)C(=O)Nc2ccc(C(F)(F)F)cc2)Oc2ccc(NC(=O)Nc3ccc4c(c3)OCO4)cc2CC1=O | inactive
40 | Cc1ccccc1-c1ccc2c(c1)O[C@H](CN(C)C(=O)Nc1ccc(C(F)(F)F)cc1)[C@H](C)CN([C@@H](C)CO)S2(=O)=O | active
41 | COc1ccc2c3c([nH]c2c1)[C@H](CO)N(C[C@]13CCN(CC1)C(=O)Nc1ccc2c(c1)OCO2)C(=O)Nc1ccc(cc1)F | inactive
42 | COc1ccc(S(=O)(=O)Nc2ccc3c(c2)CC(=O)N([C@H](C)CO)C[C@@H](C)[C@H](CN(C)S(=O)(=O)c2cn(C)cn2)O3)cc1 | inactive
43 | O=C(C[C@H]1CC[C@@H]2[C@H](COC[C@@H](O)CN2C(=O)Nc2cc(Cl)cc(Cl)c2)O1)N1CCOCC1 | inactive
44 | COc1ccc(NC(=O)N(C)C[C@@H]2OCCCC[C@H](C)Oc3ccc(NC(=O)Nc4ccccc4)cc3C(=O)N([C@@H](C)CO)C[C@@H]2C)cc1 | inactive
45 | COc1ccc2c3c([nH]c2c1)[C@H](CO)N(C[C@]13CCN(CC1)CC1CCCCC1)C(=O)Nc1cccc(c1)F | active
46 | O=S(=O)(c1cccc2cnccc12)N1CCCNCC1 | active
47 | NNC(=O)c1ccccc1O | inactive
48 | C[C@@H]1[C@@H]([Si](C)(C)F)[C@H](CCO)O[C@@]12C(=O)N(Cc1cccc(N3C(=O)c4cccc5cccc3c45)c1)c1ccccc12 | inactive
49 | C[C@@H]1CCCCO[C@@H](CN(C)CC2CC2)[C@@H](C)CN([C@H](C)CO)C(=O)c2cc(NC(=O)CCC(F)(F)F)ccc2O1 | inactive
50 | [O-][NH2+]N(CCO)CCO | inactive
51 | C[C@@H]1CCCCO[C@@H](CN(C)Cc2ccc3c(c2)OCO3)[C@H](C)CN([C@H](C)CO)C(=O)c2cc(NC(=O)c3ccccc3)ccc2O1 | inactive
52 | Nc1ncnc2c1ncn2[C@@H]1O[C@H](CO)[C@@H](O)[C@H]1O | inactive
53 | Cc1ccc(S(=O)(=O)Nc2cccc3c2O[C@@H](CN(C)C(=O)Nc2cccc4ccccc24)[C@@H](C)CN([C@@H](C)CO)C3=O)cc1 | inactive
54 | C[C@@H](O)c1nnc(N)[nH]1 | inactive
55 | C[C@@H]1CCCCO[C@@H](CN(C)Cc2ccc3c(c2)OCO3)[C@H](C)CN([C@H](C)CO)C(=O)c2cc(NC(=O)C3CCCCC3)ccc2O1 | inactive
56 | Cc1cc(C)c(-c2ccc(NC(=O)[C@H](Cc3ccc(C(=O)NCCS(=O)(=O)O)cc3)c3ccc(-c4ccc(C(C)(C)C)cc4)cc3)cc2)c(C)c1 | active
57 | CNC[C@H]1Oc2ccc(NS(=O)(=O)c3cn(C)cn3)cc2C(=O)N([C@@H](C)CO)C[C@H]1C | inactive
